Test results: PubChem BioAssay
“And” between values parts separate entries of the source, which are not always exact repeats. Identical values can stand only once. The source made the active and inactive calls.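 How the source made its calls, unless noted: active means inhibition at or above 50% relative to wild type and mutant plate controls; inactive means inhibition below 50%.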

How the values were obtained:
[1] = reduction of polyQ htt aggregates in cells – imaging, exon1htt(103Q)mCFP cells, high-content imaging, primary screen (AID 483;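 active means visual image review flags a hit and inhibition of aggregation exceeds 20%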;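 further: compound exposure lasted 3 days before fixation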;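 on nuclei count: percent of the per-plate median nuclei count of sample wells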); conditions: exon1htt(103Q)mCFP cell line, aggregate imaging, at 2 µM; inhibition of aggregation: stronger effect = higher value; nuclei count: measured here: cell count, toxicity
[2] = endothelial E-selectin expression blockers – imaging, HUVEC, immunofluorescence, MLSMR starter and 10KST1 sets, primary screen (AID 487;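 active means visually confirmed hit in the image check and inhibition above 20%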;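 on inhibition: signal is fraction of cell area covered by stained E-selectin grains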;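 on nuclei count: 100% = median nuclei count of all wells on the same plate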); conditions: HUVEC TNFalpha-induced E-selectin immunofluorescence imaging, at 2 µM; inhibition: stronger effect = higher value; nuclei count: measured here: cell number, toxicity
[3] = Primary imaging screen for DUSP6 inhibitors that restore phospho-Erk in transfected HeLa cells, chemical complementation (AID 609;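 active means compounds giving at least 50% inhibition in the cell-based MKP-3 phosphatase rescue imaging test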;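 on inhibition: phospho-Erk level distribution per well compared with pooled transfected vehicle control wells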); conditions: HeLa MKP-3 transfected, phospho-Erk imaging KS statistic, at 10 µM, cells stimulated with TPA for 15 min
[4] = molecular target: Dual specificity protein phosphatase 6 (Homo sapiens) (UniProt Q16828); assay: as above; conditions: HeLa MKP-3 transfected, phospho-Erk imaging KS statistic; at 10 µM; stronger effect = higher value; cells stimulated with TPA for 15 min
Sequence of Dual specificity protein phosphatase 6 (Homo sapiens) (Q16828 whole entry, looked up): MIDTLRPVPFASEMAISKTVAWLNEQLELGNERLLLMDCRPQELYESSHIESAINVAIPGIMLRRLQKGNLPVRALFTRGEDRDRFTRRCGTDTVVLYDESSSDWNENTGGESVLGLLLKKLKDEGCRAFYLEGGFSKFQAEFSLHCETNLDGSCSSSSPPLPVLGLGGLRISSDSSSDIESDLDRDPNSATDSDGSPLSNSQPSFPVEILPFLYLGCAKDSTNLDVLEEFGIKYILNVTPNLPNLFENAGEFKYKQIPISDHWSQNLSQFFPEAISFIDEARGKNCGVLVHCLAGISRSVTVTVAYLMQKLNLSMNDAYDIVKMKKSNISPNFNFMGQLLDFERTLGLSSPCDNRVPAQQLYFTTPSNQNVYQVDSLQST

[5] = molecular target: Voltage-gated potassium channel subunit beta-2 (Rattus norvegicus) (UniProt P62483); assay: inhibitors of rat Kvbeta2 reductase activity – biochemical, NADPH fluorescence, primary screen (AID 622;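 active means fluorescence slope higher than the sample average by over 3 SD, cut at about -0.22 in these data, passing the limit was not always enough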;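 further: slope of raw intensity against log time taken from 70 to 1610 s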); conditions: recombinant KvBeta, 4-cyanobenzaldehyde reduction, at 10 µM, stronger effect = higher value
Sequence of Voltage-gated potassium channel subunit beta-2 (Rattus norvegicus) (P62483 whole entry, looked up): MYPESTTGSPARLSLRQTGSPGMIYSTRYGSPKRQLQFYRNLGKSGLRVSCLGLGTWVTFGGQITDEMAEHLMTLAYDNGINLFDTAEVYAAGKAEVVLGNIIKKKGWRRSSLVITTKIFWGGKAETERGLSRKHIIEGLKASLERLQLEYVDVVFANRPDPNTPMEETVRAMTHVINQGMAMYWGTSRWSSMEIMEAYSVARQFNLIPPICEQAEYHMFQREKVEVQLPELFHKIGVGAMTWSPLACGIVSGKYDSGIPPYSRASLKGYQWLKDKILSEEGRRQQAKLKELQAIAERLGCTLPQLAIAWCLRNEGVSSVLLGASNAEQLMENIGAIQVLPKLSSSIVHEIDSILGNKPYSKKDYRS

[6] = molecular target: Voltage-gated potassium channel subunit beta-2 (Rattus norvegicus) (UniProt P62483); assay: enhancers of rat Kvbeta2 NADPH turnover – biochemical, NADPH fluorescence, primary screen (AID 623;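 active means NADPH fluorescence slope more negative than the mean of all samples by about 3 SD, 99.7% confidence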;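 further: fluorescence intensity change per second fitted from 20 to 320 s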); conditions: Recombinant KvBeta, NADPH fluorescence decrease slope, 10 min; at 10 µM; stronger effect = lower value
[7] = molecular target: Alpha-2C adrenergic receptor (Homo sapiens) (UniProt P18825); assay: compounds altering alpha2C-coupled GIRK flux – cell-based, HEK293 alpha2C/GIRK1/2, thallium flux, primary screen (AID 624;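 active means fluorescence slope after compound addition differing from the mean of all screened samples at 99.7% confidence, in either direction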;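 further: slope of fluorescence ratio to pre-addition baseline per second over 15 to 24 s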); conditions: thallium flux BTC fluorescence, at 10 µM, actives lie on both sides
Sequence of Alpha-2C adrenergic receptor (Homo sapiens) (P18825 whole entry, looked up): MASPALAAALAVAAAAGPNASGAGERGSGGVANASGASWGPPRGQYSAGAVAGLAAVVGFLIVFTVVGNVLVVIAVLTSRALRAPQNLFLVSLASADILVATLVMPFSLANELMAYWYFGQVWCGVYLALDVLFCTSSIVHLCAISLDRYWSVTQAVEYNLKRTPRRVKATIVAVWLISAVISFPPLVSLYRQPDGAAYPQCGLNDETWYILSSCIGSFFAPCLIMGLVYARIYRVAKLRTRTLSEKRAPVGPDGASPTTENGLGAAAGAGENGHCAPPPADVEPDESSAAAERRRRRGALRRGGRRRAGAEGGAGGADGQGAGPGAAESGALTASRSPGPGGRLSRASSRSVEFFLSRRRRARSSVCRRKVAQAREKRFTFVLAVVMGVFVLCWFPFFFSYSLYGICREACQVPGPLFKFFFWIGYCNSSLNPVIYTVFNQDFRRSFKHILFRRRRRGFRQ

[8] = inhibitors of larval lipid processing in zebrafish, primary screen, whole organism, PED6 fluorescence, gall bladder and intestine (AID 686;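 active means a full or partial loss of lipid-probe fluorescence in the fish gall bladder, intestine or both, judged by eye; inactive means no fluorescence loss, or compound toxic to the fish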;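 further: larvae 5 to 7 days old with five fish per well; signal comes from phospholipase A2 cleavage of quenched PED6 carried via bile; overnight exposure to compound and PED6 before scoring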); conditions: Zebrafish larvae PED6 lipid processing, fluorescence scoring; screened at 20 µM (by protocol)
[9] = loss of swimming-algae plug formation – whole organism, Chlamydomonas reinhardtii, WT vs cilia-less mutant, absorbance, 96-well, primary screen (AID 463189); conditions: Chlamydomonas reinhardtii gravitaxis, OD600 absorbance, 2 days; at 10 µM; stronger effect = higher value;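 further: 0% = wild type cc124 cells in DMSO and 100% = ciliumless bld1 mutant cells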
[10] = blockers of RIG-like receptor reporter activation – cell-based, Sendai virus stimulus, luciferase, 10K MLSCN set, TLR/RLR signaling modifier project, primary screen (AID 602276;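 active means inhibition at or above 50% at 10 µM; inactive means inhibition below 50%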;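 further: firefly luciferase from ISG56 promoter only with Renilla not read in this screen; 0% = Sendai virus plus DMSO and 100% = medium plus DMSO without virus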); conditions: HEK293 RL24 IRF3 luciferase reporter, at 10 µM, stronger effect = higher value
[11] = TLR3 IRF3 reporter activation blockers – cell-based, poly I:C stimulus, luciferase, 10K MLSCN set, primary screen (AID 602277;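 active means inhibition of the reporter signal at or above 50%; inactive means inhibition below 50%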); conditions: HEK293-TLR3 RL24 IRF3 luciferase reporter, at 10 µM, stronger effect = higher value
[12] = measured here: cell density z-score
[13] = measured here: nuclear c-Myc green intensity z-score
[14] = measured here: nuclear pErk red intensity z-score, stronger effect = higher value

Row | SMILES | inhibition of aggregation [1] | nuclei count [1] [%] | inhibition [2] | nuclei count [2] [%] | z-score [3, 12] | z-score [3, 13] | z-score [3, 14] | inhibition [4] | fluorescence slope [5] | NADPH fluorescence slope [6] | slope [7] | outcome [8] | inhibition [9] | inhibition [10] | inhibition [11]
1 | Oc1c(Cl)cc(Cl)cc1Sc1cc(Cl)cc(Cl)c1O | 13.7% (inactive) | 90 | -49.8% (inactive) | 117 | -0.357 | -0.512 | 0.181 | 1.48% (inactive) | -0.478 (inactive) | -6e-05 (inactive) | 0.00369 (inactive) | inactive | 155% (active) | 10.6% (inactive) | -53.7% (inactive)
2 | NS(=O)(=O)c1cc2c(cc1Cl)NCNS2(=O)=O | -4.8% (inactive) | 107 | -46.3% (inactive) | 102 | -0.71 | -0.153 | -1.04 | -0.493% (inactive) | -0.428 (inactive) | 1.8e-05 (inactive) | 0.00467 (inactive) | inactive | 0.566% (inactive) and -18.6% (inactive) | 15.2% (inactive) | 40.7% (inactive)
3 | Cn1c(=O)c2c(ncn2CC(O)CO)n(C)c1=O (centres undefined) | 15% (inactive) | 90 | -81.8% (inactive) | 127 | 0.192 | -0.712 | 0.659 | 3.59% (inactive) | -0.438 (inactive) | 4.1e-05 (inactive) | 0.00483 (inactive) | inactive | 8.88% (inactive) | 12.6% (inactive) | 29.1% (inactive)
4 | CCOC(=O)C1=C(C)NC(C)=C(C(=O)OC)C1c1cccc([N+](=O)[O-])c1 (centres undefined) | -10.5% (inactive) | 97.3 | -50.3% (inactive) | 103 | 1.1 | 0.446 | 0.0067 | 19% (inactive) | -0.475 (inactive) | -2e-05 (inactive) | 0.00369 (inactive) |  | 5.78% (inactive) and 6.95% (inactive) | 12.9% (inactive) | 43.8% (inactive)
5 | CCCOc1ccc2nc(NC(=O)OC)[nH]c2c1 | -14.5% (inactive) | 98.6 | -34% (inactive) | 126 | 0.515 | 0.392 | -0.582 | 1.48% (inactive) | -0.47 (inactive) | -3.6e-05 (inactive) | 0.00449 (inactive) | inactive | -11.7% (inactive) | 25.2% (inactive) | 74.2% (active)
